Results on 30 compounds are retold here after ChEMBL document CHEMBL1157539, “Thousands of chemical starting points for antimalarial lead identification” (Nature, 2010).

Where “and” joins values, the source holds several entries; their conditions need not be identical. Equal entries are not always repeated.

What all share (assay type): functional
In assay [1] the test system is Plasmodium falciparum. The experiment in a line: GSK_TCMDC: Inhibition of Plasmodium falciparum 3D7 in whole red blood cells, using parasite LDH activity as an index of growth. Test compounds present at 2uM.
Assay [2] deals with Plasmodium falciparum. The experiment in a line: GSK_TCMDC: Inhibition of Plasmodium falciparum Dd2 in whole red blood cells, using parasite LDH activity as an index of growth. Test compounds present at 2uM.
The test system of the next assay is HepG2. The experiment in a line: GSK_TCMDC: Percent inhibition of human HepG2 cell line. Test compounds present at 10uM.

For `Cc1ccccc1CNCC(O)c1cccc(C(F)(F)F)c1` (stereo not given), the Inhibition (in general, the relative decrease from the control value, in per cent) in the assay with Plasmodium falciparum [1] worked out at 99%; in the assay on Plasmodium falciparum [2], 77%; in the assay with HepG2, 5%.

For `COc1ccc(C2CNCc3c2cc(OC)c(OC)c3Cl)cc1.Cl` (stereo not given), the Inhibition in the assay with Plasmodium falciparum [1] was 98%; in the assay with Plasmodium falciparum [2], 3%; in the assay with HepG2, 42%.

Take `N#Cc1ccc(N(CC(=O)NCCc2ccc(F)cc2)CC2CC2)c2ccccc12.O=C(O)C(F)(F)F`: the Inhibition in the assay with Plasmodium falciparum [1] stood at 91%; in the assay on Plasmodium falciparum [2], 23%; in the assay with HepG2 it was 28%.

Turning to `CN1CC=C(c2c[nH]c3ccc(OCc4ccccc4)cc23)CC1`, the Inhibition with Plasmodium falciparum [1] stood at 95%; with Plasmodium falciparum [2], 97%; in the assay with HepG2, 0%.

On to `COc1ccc(C=CC(=O)NC2CCC(CN3CCC(c4c[nH]c5ccccc45)CC3)CC2)cc1OC` (stereo not given), for which the Inhibition in the assay with Plasmodium falciparum [1] was 100%; in the assay on Plasmodium falciparum [2], 85% and 72%; in the assay with HepG2, 14% and 15%.

In the case of `S=C(NCC1CCCCC1)NC1CCC(CN2CCC(c3c[nH]c4ccccc34)CC2)CC1` (stereo not given), the Inhibition with Plasmodium falciparum [1] stood at 88%; in the assay on Plasmodium falciparum [2], 10%; in the assay with HepG2 it was 29%.

On to `C=C[C@H]1CN2CC[C@H]1C[C@H]2[C@H](O)c1cc(/C=C/c2ccc(F)cc2)nc2ccc(OC)cc12.Cl`, for which the values for the Inhibition in the assay on Plasmodium falciparum [1], with Plasmodium falciparum [2] and in the assay with HepG2 were 99%, 99% and 25%, respectively.

`CCCCCCC(CC)c1cc(O)c2c(c1)OC(C)(C)c1ccncc1-2.Cl` (stereo not given): the values for the Inhibition in the assay on Plasmodium falciparum [1], in the assay with Plasmodium falciparum [2] and in the assay on HepG2 were 94%, 52% and 0%, respectively.

As to `Cc1ccc(C(=O)Nc2ccnc(N(C)C3CCN(Cc4cccc(O)c4)CC3)c2)cn1.O=C(O)C(F)(F)F`, the Inhibition amounted to 90% with Plasmodium falciparum [1], 1% in the assay with Plasmodium falciparum [2] and 0% in the assay with HepG2.

As to `CCCCC/C=C/C(=O)NC1CCC(CN2CCC(c3c[nH]c4ccccc34)CC2)CC1` (stereo not given), the Inhibition in the assay with Plasmodium falciparum [1] is listed as 87%; with Plasmodium falciparum [2], 11%; in the assay on HepG2 it was 19%.

As to `C#CCN1CCC2=C(C1)c1c(O)cc(C(C)CCCc3ccc(F)cc3)cc1OC2(C)C` (stereo not given), the Inhibition was 98% in the assay with Plasmodium falciparum [1], 90% with Plasmodium falciparum [2] and 1% in the assay on HepG2.

For `COC(=O)c1ccc(CC(C)NCC(O)c2cccc(Br)c2)cc1` (stereo not given), the Inhibition amounted to 99% with Plasmodium falciparum [1], 88% in the assay on Plasmodium falciparum [2] and 0% in the assay with HepG2.

For the compound `O=C(NC1CCC(CN2CCC(c3c[nH]c4ccccc34)CC2)CC1)c1ccc(-c2cc(C(F)(F)F)ccc2Cl)o1` (stereo not given), the values for the Inhibition in the assay on Plasmodium falciparum [1], in the assay on Plasmodium falciparum [2] and with HepG2 were 100%, 34% and 5%, respectively.

Regarding `C/C=C1\CN2CC[C@H]1C[C@H]2[C@H](O)c1ccnc2ccc(OC)cc12.O=S(=O)(O)O`, the Inhibition worked out at 99% in the assay on Plasmodium falciparum [1], 61% in the assay on Plasmodium falciparum [2] and 0% in the assay on HepG2.

On to `Cc1cc(N(C)C2CCN(C)CC2)nc(Nc2ccc(Br)cc2)n1`, for which the Inhibition came out at 100% in the assay on Plasmodium falciparum [1], 92% in the assay with Plasmodium falciparum [2] and 0% in the assay with HepG2.

For `COc1ccc(C(=O)C2CC2CN2CC=C(c3c[nH]c4ccccc34)CC2)cc1` (stereo not given), the Inhibition in the assay on Plasmodium falciparum [1] turned out to be 95%; in the assay with Plasmodium falciparum [2], 89%; in the assay on HepG2, 12%.

Turning to `Cc1cccc(N2CCN(Cc3cc(Cl)ccc3O)CC2)c1C.O=C(O)C(=O)O`, the Inhibition is given as 96% with Plasmodium falciparum [1], 96% in the assay with Plasmodium falciparum [2] and 0% in the assay with HepG2.

Regarding `CS(=O)(=O)Nc1ccc2[nH]cc(C3CCN(CC4CCC(NC(=O)/C=C/c5ccccc5Cl)CC4)CC3)c2c1` (stereo not given), the results for the Inhibition in the assay with Plasmodium falciparum [1], in the assay on Plasmodium falciparum [2] and with HepG2 were 96%, 7% and 12%, respectively.

On to `O=C(/C=C/c1ccc(Cl)c(Cl)c1)N1CCC2CC(N3CCC(c4c[nH]c5ccccc45)CC3)CCC2C1` (stereo not given), for which the values for the Inhibition with Plasmodium falciparum [1], with Plasmodium falciparum [2] and in the assay with HepG2 were 100%, 99% and 31%, respectively.

For `CCN1CCC2(c3cccc(OC)c3)Cc3nc4ccccc4c(-c4ccccc4)c3CC2C1` (stereo not given), the Inhibition in the assay with Plasmodium falciparum [1] was found to be 99%; in the assay on Plasmodium falciparum [2], 98%; in the assay on HepG2 it was 0%.

In the case of `O=C(/C=C/C=C/c1ccccc1)NC1CCC(CN2CCC(c3c[nH]c4ccccc34)CC2)CC1` (stereo not given), the figures for the Inhibition with Plasmodium falciparum [1], with Plasmodium falciparum [2] and in the assay on HepG2 were 100%, 66% and 49%, respectively.

For `Cc1cc2cc(CNCCc3ccccc3Br)ccc2nc1N.Cl`, the Inhibition is given as 98% with Plasmodium falciparum [1], 91% with Plasmodium falciparum [2] and 31% in the assay on HepG2.

For `COCCNCc1cccc(-c2ccccc2CN(C(=O)Nc2ccccc2)C2CCN(Cc3ccccc3)CC2)c1.O=C(O)C(F)(F)F`, the Inhibition in the assay with Plasmodium falciparum [1] amounted to 96%; with Plasmodium falciparum [2], 51%; in the assay with HepG2 it was 30%.

In the case of `OC(CNCc1ccccc1OC(F)F)c1cccc(C(F)(F)F)c1` (stereo not given), the Inhibition in the assay with Plasmodium falciparum [1] is given as 97%; with Plasmodium falciparum [2], 52%; in the assay on HepG2 it was 2%.

As to `C=C[C@H]1CN2CC[C@H]1C[C@H]2[C@H](OS(=O)(=O)O)c1ccnc2ccccc12`, the Inhibition with Plasmodium falciparum [1] was found to be 99%; in the assay with Plasmodium falciparum [2], 15%; with HepG2 it was 8%.

As for `O=C(Nc1ccc(Oc2ccccc2)cc1)N1CCC(CN2CCC(c3c[nH]c4ccccc34)CC2)CC1`, the Inhibition in the assay on Plasmodium falciparum [1] is listed as 100%; in the assay on Plasmodium falciparum [2], 59%; with HepG2 it was 53%.

For the compound `CCCc1cc([C@@H](O)[C@@H]2C[C@@H]3CCN2C[C@@H]3CC)c2ccccc2n1`, the Inhibition was 100% in the assay on Plasmodium falciparum [1], 57% with Plasmodium falciparum [2] and 9% in the assay on HepG2.

Take `O=C(NC1CCC(CN2CCC(c3c[nH]c4ccccc34)CC2)CC1)c1ccc(-c2ccccc2[N+](=O)[O-])o1` (stereo not given): the Inhibition in the assay on Plasmodium falciparum [1] was found to be 100%; in the assay on Plasmodium falciparum [2] it was 34%; in the assay with HepG2, 24%.

On to `CC[C@H]1CN2CC[C@@H]1C[C@H]2[C@H](O)c1cc(N2CCC(O)CC2)nc2ccc(OC)cc12`, for which the figures for the Inhibition in the assay on Plasmodium falciparum [1], with Plasmodium falciparum [2] and in the assay with HepG2 were 99%, 92% and 15%, respectively.

For `O=C(/C=C/c1cc([N+](=O)[O-])ccc1Cl)NC1CCC(CN2CCC(c3c[nH]c4ccccc34)CC2)CC1` (stereo not given), the Inhibition in the assay on Plasmodium falciparum [1] is recorded as 100%; in the assay on Plasmodium falciparum [2], 94%; in the assay with HepG2, 21%.
